Growth data for 8 molecules are collected here from PubChem BioAssay (NCI).

Common to all, as to experiment: NCI-60 one-dose screen, 48 h (100 = growth as untreated, 0 = no growth, -100 = all killed)
What all share (details): 10 µM unless noted

The test system of test [1] is SR leukemia.
Test [2] has as its system RPMI-8226 leukemia.
In test [3] the test system is OVCAR-8 ovarian.
The test system of test [4] is OVCAR-5 ovarian.
Test [5] has as its system OVCAR-4 ovarian.
Test [6] deals with SK-OV-3 ovarian.
For test [7], the system named is IGROV1 ovarian.
The test system of test [8] is OVCAR-3 ovarian.
Test [9] relates to HS 578T breast.
The test system of test [10] is NCI/ADR-RES ovarian.
Test [11] deals with T-47D breast.
Test [12] deals with BT-549 breast.
The test system of test [13] is MDA-MB-435 melanoma.
Test [14] deals with SW-620 colon.
Test [15] relates to MCF7 breast.
Test [16] deals with HCT-116 colon.
The subject of test [17] is HCC-2998 colon.
The test system of test [18] is KM12 colon.

Molecules are shown by their SMILES. This is part of a sample that, as a whole, favours compounds with a hit. Of some 83,000 tested, about 20% had one in any assay.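 A percent growth of 40 corresponds to 60% growth inhibition; 0 means no net growth; -100 means all cells died. Active threshold: below 10.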 Unmarked numbers belong to inactive results. Active and inactive are the calls of the source.

As to `CCCC(=O)NC(c1cccnc1)c1cc(C(C)=O)c2cccnc2c1O` (centres undefined), the growth was 52.5% in test [1]; 38.2% in [2]; 21.7% in test [3]; 40% in test [4]; 19.6% in test [5]; 31.9% in [6]. For the same molecule, the growth was 36.7% in [7]; 17.1% in test [8]; 69.6% in test [9]; 30.4% in [10]; 41.7% in [11]; 32.2% in test [12]. Also, the growth in test [13] was 34.5%; in test [14] it was 38%; in [15], 18.8%; in test [16], 25.5%; in test [17] it was 24.9%; in test [18], 21.4%.
As to `CC(=O)c1ccc(NC(=O)COc2ccc(C3SCC(=O)N3c3ccc(Br)cc3)cc2)cc1` (centres undefined), the growth was 77% in test [1]; 89.6% in test [2]; 97.5% in [3]; 102% in [4]; 103% in test [5]; 105% in [6]. The growth in [7] is 89.7%; in test [8], 121%; in test [9], 100%; in test [10], 92.6%; in [11], 88.7%; in [12] it was 95.7%. Moreover, the growth in [13] was 102%; in test [14] it was 110%; in test [15], 89.6%; in test [16], 91%; in test [17], 103%; in [18], 98.2%.
`C/C(=C(/C)C1CC1CCN(C(=O)c1ccccn1)S(=O)(=O)c1ccc(C)cc1)C1CCCCC1` (centres undefined): the growth in test [1] was 105%; in test [2] it was 92.2%; in test [3], 96.8%; in [4], 93.1%; in test [5], 83.8%; in test [6], 101%. In addition, the growth in test [7] is 103%; in [8] it was 108%; in [9], 102%; in test [10], 81.9%; in test [11], 78.5%; in test [12], 120%. Further, the growth in test [13] is 98.2%; in test [14] it was 103%; in [15] it was 74.7%; in test [16], 90.1%; in test [17], 97.4%; in test [18], 98.6%.
`COc1ccc(-c2nnc(SCc3ccc(O)c4ncccc34)o2)cc1`: the growth is 45.8% in [1]; 9.32% (active) in test [2]; 35.1% in test [3]; 88.4% in [4]; 24.5% in test [5]; 51.7% in [6]. The growth in test [7] is 43%; in [8] it was 21.6%; in test [9], -0.148% (active); in test [10] it was 16.9%; in test [11], 27%; in [12], 35.7%. Further, the growth was 24% in [13]; 17.7% in [14]; 14.9% in [15]; 23.1% in test [16]; 45.2% in [17]; 15.7% in test [18].
As for `C#CCOc1ccccc1C(Nc1ccccc1)c1nnnn1C1CCCCC1` (centres undefined), the growth is 98.1% in test [1]; 89.7% in test [2]; 101% in test [3]; 91.9% in test [4]; 94.5% in [5]; 101% in test [6]. Further, the growth in test [7] was 89.6%; in test [8], 109%; in test [9], 95.2%; in [10], 96.1%; in test [11] it was 93%; in test [12] it was 109%. In addition, the growth in test [13] is 101%; in [14], 104%; in test [15], 94.3%; in test [16] it was 84.3%; in test [17] it was 106%; in test [18] it was 94.6%.
`C#Cc1ccc(NC(=O)c2ccc(/C=C/C(=O)c3nccn3C)cc2)c(F)c1`: the growth was 8.09% (active) in test [1]; -5.69% (active) in [2]; 21.4% in test [3]; 40.7% in test [4]; 42.3% in test [5]; 65.3% in test [6]. The growth in [7] is 23.9%; in test [8], 12.6%; in test [9], 51.4%; in test [10], 10.8%; in test [11], 14.6%; in test [12], 40.2%. Further, the growth in [13] was 27.9%; in test [14], 18.9%; in [15] it was 11%; in test [16], 18%; in [17], 82.6%; in [18], 23.5%.
For the molecule `O=C(CCCCCCN1CC(=O)N2[C@@H](c3ccc(Cl)c(F)c3)c3[nH]c4ccccc4c3C[C@H]2C1=O)NO`, the growth in [1] was 45.1%; in test [2], 59.1%; in [3], 66.5%; in [4] it was 87.6%; in test [5], 84.3%; in test [6] it was 81.8%. Further, the growth in test [7] is 64.5%; in test [8], 83.6%; in test [9], 98.4%; in test [10], 101%; in test [11], 75.6%; in test [12], 108%. In addition, the growth is 82.8% in test [13]; 74.7% in [14]; 73.2% in test [15]; 55.5% in test [16]; 99.2% in test [17]; 87.1% in [18].
As to `Nc1ccc(-c2nnc(SCc3ccc(O)c4ncccc34)o2)cc1`, the growth was 18.8% in [1]; -9.68% (active) in test [2]; 8.94% (active) in [3]; 25% in [4]; -1.57% (active) in test [5]; -15.3% (active) in test [6]. The growth in [7] was 0.429% (active); in [8], 7.75% (active); in test [9], -12.6% (active); in [10] it was -9.89% (active); in test [11], -19.7% (active); in test [12], -11.7% (active). In addition, the growth in [13] was 7.57% (active); in test [14] it was 5.51% (active); in test [15], 2.52% (active); in [16], 0.176% (active); in test [17] it was 14.3%; in test [18], 0.48% (active).
